Where “and” joins values, the source holds several entries; their conditions need not be identical. Identical values can stand only once. In all, about 5,500 compounds went through this assay and about 2,000 (36%) were called active. Not shown: some 18% with an inconclusive outcome. Rule as the data show it: active = normalized growth mostly below about 0.91 (no sharp cut-off); inconclusive = no clear call, values can overlap the other calls; inactive = mostly above about 0.92. Some of the results follow.
Test: chemical genetic growth profiling, strain panel (AID 1159580);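 also: tested at 20 µM; growth read once vehicle control cultures reached saturation at 30 °C; 1 = growth at the plate median or of vehicle wells; lower values mean less growth of the strain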
Conditions: S. cerevisiae deletion strains, growth OD

Measured: normalized growth

Cc1nc2ccccn2c(=O)c1CCN1CCC(C(=O)c2ccc(F)cc2)CC1
inactive: locus YAL013W, strain DEP1, hits give low values 1.02 and 1.01 | locus YAL021C, strain ccr4, hits give low values 1 | locus YAL026C, strain drs2, hits give low values 1 | locus YAL030W, strain snc1, hits give low values 0.999 | locus YAL040C, strain CLN3, hits give low values 0.993 | locus YBL061C, strain skt5, hits give low values 0.983 | locus YBR009C, strain hhf1, hits give low values 0.987 | locus YBR021W, strain FUR4, hits give low values 0.981 | locus YBR023C, strain chs3, hits give low values 0.986 | locus YBR171W, strain sec66, hits give low values 0.981 | locus YBR229C, strain ROT2, hits give low values 1.02 | locus YBR231C, strain swc5, hits give low values 0.984 | locus YBR279W, strain paf1, hits give low values 0.977 | locus YCL011C, strain gbp2, hits give low values 0.997 | locus YCL016C, strain dcc1, hits give low values 0.989 | locus YCL029C, strain bik1, hits give low values 0.999 | locus YCL061C, strain MRC1 (second series), hits give low values 1.01 | locus YCL061C, strain MRC1, hits give low values 1.02 | locus YCL069W, strain vba3, hits give low values 1 | locus YCR088W, strain abp1, hits give low values 0.982 | locus YDL005C, strain med2, hits give low values 0.973 | locus YDL035C, strain GPR1, hits give low values 1.02 | locus YDL040C, strain nat1, hits give low values 1 | locus YDL074C, strain BRE1, hits give low values 1.07 | locus YDL101C, strain DUN1, hits give low values 1.04 | locus YDL134C, strain PPH21, hits give low values 1.02 | locus YDL185W, strain tfp1, hits give low values 0.992 | locus YDL192W, strain arf1, hits give low values 0.997 | locus YDR001C, strain nth1, hits give low values 0.986 | locus YDR069C, strain doa4, hits give low values 0.972 | locus YDR101C, strain arx1, hits give low values 0.979 | locus YDR137W, strain rgp1, hits give low values 0.976 | locus YDR150W, strain NUM1, hits give low values 1.03 and 1 | locus YDR159W, strain sac3, hits give low values 0.977 | locus YDR162C, strain NBP2, hits give low values 1.05 | locus YDR195W, strain ref2 0.996 | locus YDR297W, strain sur2, hits give low values 0.98 | locus YDR318W, strain mcm21, hits give low values 0.983 | locus YDR334W, strain swr1, hits give low values 0.982 | locus YDR335W, strain msn5, hits give low values 0.984 | locus YDR363W, strain ESC2, hits give low values 1.01 | locus YDR388W, hits give low values 0.995 | locus YDR392W, strain spt3, hits give low values 0.988 | locus YDR502C, strain sam2, hits give low values 1.01 | locus YEL003W, strain gim4, hits give low values 0.997 | locus YEL037C, strain rad23, hits give low values 0.984 | locus YEL061C, strain CIN8 (second series), hits give low values 0.994 | locus YEL061C, strain CIN8, hits give low values 1.01 | locus YER002W, strain NOP16, hits give low values 0.983 | locus YER015W, strain faa2, hits give low values 0.997 | locus YER016W, strain bim1, hits give low values 0.985 | locus YER110C, hits give low values 0.991 | locus YER111C, strain swi4, hits give low values 0.973 | locus YER155C, strain BEM2 (second series), hits give low values 1 | locus YER155C, strain BEM2, hits give low values 1.02 | locus YER167W, strain BCK2, hits give low values 1.01 | locus YFR010W, strain ubp6, hits give low values 0.989 | locus YGL078C, strain dbp3, hits give low values 0.999 | locus YGL086W, strain mad1, hits give low values 0.996 | locus YGL167C, strain pmr1, hits give low values 0.983 | locus YGL173C, strain kem1, hits give low values 0.992 | locus YGL227W, strain vid30, hits give low values 1 | locus YGL240W, strain doc1, hits give low values 1.01 | locus YGL248W, strain PDE1, hits give low values 1.02 | locus YGL253W, strain hxk2, hits give low values 0.996 | locus YGR078C, strain PAC10, hits give low values 1.04 and 1.02 | locus YGR135W, strain pre9, hits give low values 1 | locus YGR229C, strain SMI1, hits give low values 1.04 | locus YGR252W, strain gcn5, hits give low values 0.945 | locus YHR013C, strain ard1, hits give low values 0.97 | locus YHR027C, strain rpn1, hits give low values 0.985 | locus YHR030C, strain SLT2, hits give low values 1.02 | locus YHR079C, strain IRE1 (second series), hits give low values 0.985 | locus YHR079C, strain IRE1, hits give low values 1.05 | locus YHR094C, strain hxt1, hits give low values 0.998 | locus YHR129C, strain ARP1, hits give low values 1.02 | locus YHR142W, strain chs7, hits give low values 0.968 | locus YHR200W, strain rpn10, hits give low values 0.998 | locus YIL066C, strain RNR3, hits give low values 1.03 | locus YIL073C, strain SPO22, hits give low values 0.973 | locus YIL125W, strain kgd1, hits give low values 1 | locus YIR030C, strain dcg1, hits give low values 1 | locus YJL092W, strain hpr5, hits give low values 0.987 | locus YJL095W, strain BCK1 (second series), hits give low values 0.986 | locus YJL095W, strain BCK1, hits give low values 1.04 and 1.01 | locus YJL115W, strain asf1, hits give low values 0.991 | locus YJL129C, strain trk1, hits give low values 0.987 | locus YJL134W, strain LCB3, hits give low values 1.02 | locus YJL154C, strain vps35, hits give low values 0.987 | locus YJL164C, strain tpk1, hits give low values 0.993 | locus YJL166W, strain qcr8, hits give low values 0.996 | locus YJL168C, strain set2, hits give low values 0.99 | locus YJL187C, strain SWE1 (second series), hits give low values 1.03 | locus YJR043C, strain POL32, hits give low values 1 | locus YJR066W, strain TOR1, hits give low values 0.993

From PubChem BioAssay AID1159580 (chemical genetic matrix, 2015)
